# Source: PubChem BioAssay (Tox21)
# Results filed as inconclusive are left out. Entries that show only a call come without a potency. Active and inactive are the calls of the source. Calls follow the shape of the dose curve; as a rule, active = well fitted cell-killing curve with a large enough effect in the repeat runs; inconclusive = weak or mixed curves; inactive = flat fitted curve, though single readings scatter.
# Test: qHTS assay to identify small molecule antagonists of the estrogen receptor beta (ER-beta) signaling pathway - cell viability counter screen (AID 1259382); also: nearly all actives have a fitted effect of over 55% in size
# Conditions: ER-beta-UAS-bla HEK293T viability, CellTiter-Glo luminescence, 16 h; series mostly up to 92.4 µM
# From the text: U.S. Tox21 Program National Center for Advancing Translational Sciences [NCATS] NIH Chemical Genomics Center [NCGC] U.S. Environmental Protection Agency [EPA] National Institutes of Environmental Health Sciences [NIEHS] National Toxicology Program [NTP] U.S. Food and Drug Administration [FDA] Tox21 Assay Overview: Estrogen receptor (ER), a nuclear hormone receptor, plays an important role in development, metabolic homeostasis and reproduction. Two subtypes of ER, ER-alpha and ER-beta, have similar expression patterns with some uniqueness in both types. Endocrine disrupting chemicals (EDCs) and their interactions with steroid hormone receptors like ER causes disruption of normal endocrine function. To identify the compounds that inhibit ER signaling, an ER-beta-UAS-bla GripTite cell line (Life Technologies, Madison, WI, USA) containing a beta-lactamase reporter gene under the control of an UAS response element was used to screen Tox21 10K compound library. The cytotoxicity of the Tox21 compound library against the ER-beta-bla cell line was tested in parallel by measuring the cell viability using CellTiter-Glo assay in the same wells.
# Tox21 Assay Protocol Summary: ER-beta-UAS-bla HEK293T cells were dispensed at 2,000 cells/4 uL of assay medium containing 2% charcoal stripped FBS per well into black wall/clear-bottom 1536-well plates using a Multidrop Combi (ThermoFisher Scientific, Waltham, MA) dispenser. After the assay plates were incubated at a 37C and 5% CO2 for 6 hr, 23 nL of compounds dissolved in DMSO, positive controls or DMSO only was transferred to the assay plate by a Pintool station (Kalypsys, San Diego, CA), followed by addition of 1 uL (1nM as final concentration) of 17-beta-estradiol (E2) in assay medium using a Flying Reagent Dispenser (FRD, Aurora Discovery, San Diego, CA). The plates were incubated at 37C and 5% CO2 for 16 hr. Then 1 uL of LiveBLAzer B/G FRET substrate was added using a Flying Reagent Dispenser, the plates were incubated at room temperature for 2 hours, and fluorescence intensity was measured by an Envision plate reader (PerkinElmer, Shelton, CT). For cell viability readout that measures cytotoxicity, 4 uL/well of CellTiter-Glo reagent was added into the assay plates using a FRD. After 30 min incubation at room temperature, the luminescence intensity in the plates was measured using a ViewLux (PerkinElmer) plate reader.
# Potency is read from the fitted curve at half-maximal effect.
SMILES,Potency,"activity change, negative = cytotoxicity"
C[Si]1(C)O[Si](C)(C)O[Si](C)(C)O1,inactive,–
CCCCCCCCSCCO,inactive,–
CO[Si](C)(OC)OC,inactive,–
C/C=C(\C)C(=O)OCCC(C)CCC=C(C)C (stereo not given),inactive,–
CC1(C)O[C@@H]2C[C@H]3[C@@H]4CCC5=CC(=O)C=C[C@]5(C)[C@H]4[C@@H](O)C[C@]3(C)[C@]2(C(=O)CO)O1,inactive,–
COCCOC(=O)C1=C(C)NC(C)=C(C(=O)OC/C=C/c2ccccc2)C1c1cccc([N+](=O)[O-])c1 (stereo not given),inactive,–
CC(C)=CC=O,inactive,–
Cc1nc2ccccn2c(=O)c1CCN1CCC(C(=O)c2ccc(F)cc2)CC1,inactive,–
NCC1CCCC(CN)C1 (stereo not given),inactive,–
CCC(C)(C)C1CCC(O)CC1 (stereo not given),inactive,–
OC(CCCN1CCCCC1)(c1ccccc1)c1ccccc1,inactive,–
CCOC(=O)N1CCC(n2c(=O)[nH]c3cc(Cl)ccc32)CC1,inactive,–
CN1C(=O)CC(C)(c2ccccc2)C1=O (stereo not given),inactive,–
O=C(CCCCCCC(=O)Nc1ccccc1)NO,1.19 µM (active),–
CC(=O)Nc1ccc(N)cc1,inactive,–
CCCCCCOC(=O)C(C)C,inactive,–
CC1=NN(c2ccc(C(=O)O)cc2)C(=O)C1,inactive,–
CC(=O)N(c1onc(C)c1C)S(=O)(=O)c1ccc(N)cc1,inactive,–
CC1CN(c2cc3c(cc2F)c(=O)c(C(=O)O)cn3-c2ccc(F)cc2F)CCN1 (stereo not given),–,1.64% [at 8.39 µM] (inactive)
CCCOC(=O)c1ccc(N)cc1,inactive,–

SMILES,Potency,"activity change, negative = cytotoxicity"
CO[C@H]1O[C@H](CO)[C@@H](O)[C@H](O)[C@H]1O,inactive,–
NC(=O)Nc1ccc(Cl)cc1,inactive,–
Cc1ccc(S(=O)(=O)NC2CCCCC2)cc1,inactive,–
COc1ccc([C@@H]2Sc3ccccc3NC(=O)[C@@H]2O)cc1,inactive,–
CCOC(=O)c1ccccc1C,inactive,–
CC(=O)[C@H]1CC[C@H]2[C@@H]3C[C@H](C)C4=CC(=O)CC[C@]4(C)[C@H]3[C@@H](O)C[C@]12C,inactive,–
C=C(C)C(=O)OCCOC(=O)CC(C)=O,inactive,–
CC[C@@H]([C@H](C)O)n1ncn(-c2ccc(N3CCN(c4ccc(OC[C@@H]5CO[C@@](Cn6cncn6)(c6ccc(F)cc6F)C5)cc4)CC3)cc2)c1=O,9.44 µM (active),–
CCCC1C(CC)=CC(CC)=CN1c1ccccc1 (stereo not given),inactive,–
CC(C)CCCC(=O)O,inactive,–
CCCCOC(=O)CCS,inactive,–
Cc1cc(C(=C2C=CC(=Nc3ccc(S(=O)(=O)O)cc3S(=O)(=O)O)C=C2)c2ccc(Nc3ccc(S(=O)(=O)O)cc3)cc2)ccc1N,inactive,–
CC(=O)Oc1ccc2c(c1)CC[C@@H]1[C@@H]2CC[C@]2(C)[C@@H](O)CC[C@@H]12,inactive,–
NC(=O)Nc1ccc(Cl)c(Cl)c1,inactive,–
Cc1oncc1C(=O)Nc1ccc(C(F)(F)F)cc1,inactive,–
O=C(CS)OCCOC(=O)CS,inactive,–
CC1=CC(=O)CC(C)(C)C1(O)/C=C/C(C)=C\C(=O)O (stereo not given),inactive,–
CCCCN(CCCC)CCCOC(=O)c1ccc(N)cc1,inactive,–
NC(=O)N(O)[C@@H]1C=C[C@H](Oc2cccc(Oc3ccc(F)cc3)c2)C1,inactive,–
CCCCCCCC/C=C\CCCCCCCC(=O)OC,inactive,–
